Consider 94 compounds from PubChem BioAssay AID1434 (Sanford-Burnham Center for Chemical Genomics, 2008).

Among all 220,000 compounds or so, about 1,600 (0.73%) were called active.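 Rule for the calls: active = mean inhibition across duplicate retests at 20 µM reaching about 50% (limit read from the data); inactive = the rest, inconclusive results apart.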 The entries come from a sample that favours actives as a whole.

This test addresses Runt-related transcription factor 1 (Homo sapiens) + Core-binding factor subunit beta (Homo sapiens) (UniProt Q01196+Q13951). As to the kind of experiment: inhibitors of RUNX1 Runt–CBFb-SMMHC binding, primary screen, biochemical, FRET, Cerulean-Runt, Venus-CBFb-SMMHC, uHTS (AID 1434).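 Note: 0% = DMSO wells and 100% = wells with excess untagged CBFb-SMMHC; inhibitors lower the FRET ratio by blocking Runt binding to CBFb-SMMHC.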 Particulars: Cerulean-Runt/Venus-CBFb-SMMHC FRET ratio 530/480, 1 h, at 20 µM, stronger effect = higher value.

Chain of Runt-related transcription factor 1 (Homo sapiens) + Core-binding factor subunit beta (Homo sapiens) (Q01196 whole entry, looked up): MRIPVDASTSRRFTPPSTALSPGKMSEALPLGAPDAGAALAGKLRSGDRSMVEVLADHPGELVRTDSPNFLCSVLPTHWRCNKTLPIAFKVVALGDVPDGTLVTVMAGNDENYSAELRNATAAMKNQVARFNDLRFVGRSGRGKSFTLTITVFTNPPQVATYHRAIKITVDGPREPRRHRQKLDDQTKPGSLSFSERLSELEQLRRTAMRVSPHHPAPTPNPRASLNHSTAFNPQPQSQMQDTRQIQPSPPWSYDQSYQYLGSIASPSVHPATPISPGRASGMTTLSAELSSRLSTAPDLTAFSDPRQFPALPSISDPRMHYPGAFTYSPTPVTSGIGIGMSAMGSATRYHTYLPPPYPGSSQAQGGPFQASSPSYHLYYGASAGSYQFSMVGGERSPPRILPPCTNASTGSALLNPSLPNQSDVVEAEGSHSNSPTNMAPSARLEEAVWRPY
Chain of Runt-related transcription factor 1 (Homo sapiens) + Core-binding factor subunit beta (Homo sapiens) (Q13951 whole entry, looked up): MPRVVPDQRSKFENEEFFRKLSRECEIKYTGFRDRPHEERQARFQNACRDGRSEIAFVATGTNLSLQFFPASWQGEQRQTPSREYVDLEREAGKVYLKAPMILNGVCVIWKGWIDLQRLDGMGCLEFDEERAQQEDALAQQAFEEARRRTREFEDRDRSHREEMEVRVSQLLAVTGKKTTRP

A word on the inhibition: it is the change of the read-out against control, counted positive when it falls. `COc1ccc(OC)c2[nH]c(=O)c(CCNC(=O)C(=O)c3c[nH]c4ccccc34)cc12`: the inhibition was 0.3% (inactive). The same measure, in the same setting: for `CCO[C@H]1OC(C(=O)NCc2ccccc2)=C[C@@H](c2coc3ccccc3c2=O)[C@@H]1CCCO` the value was -0.8% (inactive); for `O=C(CCCO)N/N=C/c1cc(Br)ccc1O`, 14.5% (inactive). On the same count and under the same terms, in the case of `Cc1cc(=O)oc2c(C(=O)c3ccccc3)c(OCC(N)=O)ccc12` it was -4.4% (inactive); in that of `COc1cccc(/C=C/c2ccc3ccccc3n2)c1OC(C)=O`, -3.2% (inactive); in that of `COC(=O)Cc1c(C)c2ccc(OCC(=O)NCc3ccc4c(c3)OCO4)cc2oc1=O`, -5.4% (inactive).

As to `COc1ccc2cc1Oc1ccc(cc1)C[C@H]1c3cc(c(OC)cc3CCN1C)Oc1c(O)c(OC)cc3c1[C@H](C2)N(C)CC3`, the inhibition is -0.6% (inactive). Still for that read-out and setting: in the case of `CCOC(=O)C1CCN(CCC(=O)Nc2cccc(C)c2)CC1` it was 0.1% (inactive); in that of `COc1ccc(Cl)cc1S(=O)(=O)N1CCC(O)(c2ccc(Cl)cc2)CC1`, -1.4% (inactive).

With `Cn1ncc(Br)c1C(=O)NCc1cccs1`, the inhibition is -0.4% (inactive).

For the compound `CNC(=O)c1cc2c(ccc3ccccc32)oc1=N`, the inhibition was 82.8% (active). In addition, the inhibition (retest duplicate average) was 162%. For the compound `COc1cc(C(=O)NC(=S)NCc2ccco2)cc(OC)c1OC`, the inhibition is 1.1% (inactive). `CCN(CC)c1ccc2cc(C(N)=O)/c(=N\NC(=O)c3ccncc3)oc2c1`: the inhibition is -128% (inactive). The same measure, in the same setting: for `COc1ccc(CCN(C)CCN2C(=O)c3ccccc3C2=O)cc1OC` the value was 6.2% (inactive); for `CCCCN1C(=O)/C(=C/C=C2/C=Cc3ccccc3N2CC)SC1=S`, -1.7% (inactive). Take `COc1ccc2oc(=O)c(C(=O)N3CCCC3)cc2c1`: the inhibition was 3.9% (inactive).

As to `COc1ccc(CCn2c(-c3ccco3)nc3nc4ccccc4nc32)cc1OC`, the inhibition is -7.1% (inactive).

In the case of `CCCCCCCN=C(C)c1ccccc1O`, the inhibition was -0.5% (inactive). Turning to `COc1ccccc1N1N=C(c2cccs2)CC1c1ccccc1` (configuration not stated), the inhibition is 48% (inactive). Still for that read-out and setting: for `COC(=O)COc1ccc2oc(=O)cc(C)c2c1` the value was 0.6% (inactive); for `Cc1ccc(C(=O)OC(C)CN2CCOCC2)cc1` (configuration not stated), -0.1% (inactive); for `Nc1cccc(-c2cc(-c3ccccc3)nc(-c3cccc(N)c3)n2)c1`, 1.4% (inactive). Turning to `COc1cccc(C(=O)c2cc3ccc(O)cc3oc2=O)c1`, the inhibition was 165% (active). Also, the inhibition (retest duplicate average) was 194%. As to `CCC(C)(C)n1nnnc1CN1CCN(c2nc3ccc(C)cc3cc2C#N)CC1`, the inhibition is 54% (active). Moreover, the inhibition (retest duplicate average) turned out to be 79.1%.

Turning to `Oc1ccc(Br)cc1C=Nc1ccc2[nH]ncc2c1`, the inhibition is 75.6% (active). In addition, the inhibition (retest duplicate average) amounted to 86.7%. Turning to `CCOC(=O)CNC(=O)CSc1nnc(-c2cccc(OC)c2)n1CC`, the inhibition is 60.6% (active). The inhibition (retest duplicate average) worked out at 67.7%. As for `CS(=O)(=O)c1sc2nc(-c3ccccc3)cc(-c3ccccc3)c2c1N`, the inhibition was 83.9% (active). Besides, for the setting “retest duplicate average”, the inhibition came to 108%. As for `COc1ccc(CCn2c(=N)c(C(=O)NCc3ccco3)cc3c(=O)n4cccc(C)c4nc32)cc1`, the inhibition was 142% (active). The inhibition (retest duplicate average) turned out to be 170%. With `CCCN1C2=C(C(=O)CCC2)C(c2ccc(O)c(Br)c2)C2=C1CCCC2=O`, the inhibition was 118% (active). For the same compound, where the note is “retest duplicate average”, the inhibition was determined as 118%. Take `CCOC(=O)c1c(C)c(C(=O)NCCc2ccc(S(N)(=O)=O)cc2)c(C)n1CC`: the inhibition is -1.6% (inactive).

For the compound `COC(=O)Cc1cc(=O)oc2c(C)c(O)ccc12`, the inhibition is 77.6% (active). Also, the inhibition (retest duplicate average) turned out to be 71.5%. Take `C=CCn1c(SCC(N)=O)nnc1-c1cc2c(s1)CCC(CC)C2` (configuration not stated): the inhibition was -3.6% (inactive). Same read-out and setting: for `NC(=O)c1c(NC(=O)CSc2nc(N)cc(=O)[nH]2)sc2c1CCCC2` the value was -8.6% (inactive); for `CCOC(=O)C1=C(c2ccccc2)NC(=S)NC1c1ccc(Cl)cc1` (configuration not stated), -1.3% (inactive). `Cc1ccc(S(=O)(=O)c2c(N)n(C)c3nc4ccccc4nc23)cc1`: the inhibition is 22% (inactive). Turning to `CN1CCNC(=O)C1CC(=O)N1CC=C(c2ccc(F)cc2)CC1` (configuration not stated), the inhibition was -7.4% (inactive). Regarding `O=[N+]([O-])c1ccc2c(c1)C(N1CCOCC1)/C(=C/C1(O)CCCCC1)O2` (configuration not stated), the inhibition was -4.2% (inactive). On the same count and under the same terms, in the case of `CC(C)N(Cc1ccccc1)C(=O)COC(=O)c1cnccn1` it was -2.4% (inactive). Same read-out and setting: for `COc1ccc(CCNC(=O)CCn2c(=O)c3ccccc3n(CC(=O)NCC3CCCO3)c2=O)cc1OC` (configuration not stated) the value was -0.3% (inactive). As for `Cc1cc(C)c2nc3nc(C)cc(C)c3c(N)c2c1`, the inhibition was 60.1% (active). Further, the inhibition (retest duplicate average) is 71.5%. Consider `COc1ccc2oc(=O)c(C(=O)O)cc2c1`, for which the inhibition is 1.6% (inactive). Same read-out and setting: in the case of `N=c1oc2ccccc2cc1C(=O)N/N=C/c1ccccc1` it was -6.4% (inactive); in that of `Cc1ccccc1Cn1c(=O)[nH]c2ccccc21`, -2% (inactive). In the case of `Nc1nc(CC(=O)CSc2ccc(Cl)cc2)nc(Nc2ccc(F)cc2)n1`, the inhibition is -7.5% (inactive). Consider `O=C1OC(/C=C/c2ccccc2)=NC/1=C/c1ccco1`, for which the inhibition was -22.3% (inactive). Same read-out and setting: in the case of `CC(OC(=O)c1ccc(NS(=O)(=O)c2ccc3[nH]c(=O)[nH]c3c2)cc1)C(=O)Nc1cccc(Cl)c1Cl` (configuration not stated) it was -5.6% (inactive); in that of `O=C(CSc1nc(O)c(Cc2ccccc2)c(=O)[nH]1)Nc1nc2c(s1)CCCC2`, 2.5% (inactive); in that of `Cc1ccc(-c2nc3ccccc3[nH]c2=O)cc1`, 3.7% (inactive).

As to `Cc1ccc(S(=O)(=O)NCCc2nnc3ccc(SCc4cccnc4)nn23)cc1`, the inhibition was -6.7% (inactive). For `c1csc(-c2cn3c(n2)SCC3)c1`, the inhibition was -6.8% (inactive). Same read-out and setting: in the case of `Cc1cccn2c(=O)c3cc(C(=O)N4COCC4(C)C)n(C)c3nc12` it was 1.5% (inactive); in that of `CCCCNC(=O)CCNC(=O)c1ccc(C(C)(C)C)cc1`, -0.2% (inactive); in that of `COCc1[nH]nc2c1C(C1C=CCCC1)C(C#N)=C(N)O2` (configuration not stated), 3.6% (inactive).

As to `CCN(CC)c1ccc2cc(C(=O)O)c(=O)oc2c1`, the inhibition is 77.6% (active). Moreover, the inhibition (retest duplicate average) turned out to be 71.5%. In the case of `CSc1sc(C)cc1C1C(C#N)=C(N)N(c2cccnc2)C2=C1C(=O)CCC2` (configuration not stated), the inhibition was 76.1% (active). Moreover, under “retest duplicate average”, the inhibition was 73.7%.

As for `C=CCCN(Cc1ccccc1)S(=O)(=O)c1ccccc1Br`, the inhibition was -2.3% (inactive). Turning to `O=c1c(Cl)c(NCc2ccc(F)cc2Cl)cnn1C12CC3CC(CC(C3)C1)C2`, the inhibition is 3.5% (inactive). As to `CCOc1ccc2nc(N3CCCN(C(=O)Nc4ccccc4C)CC3)c(C#N)cc2c1`, the inhibition was 61.6% (active). For the same compound, the inhibition (retest duplicate average) is 71.5%. On to `COc1ccc(CCNC2=C(Cl)C(=O)N(Cc3ccccc3)C2=O)cc1OC`, for which the inhibition was 92.2% (active). In addition, the inhibition (retest duplicate average) turned out to be 70.6%.

Regarding `Cc1cc2nc(C(F)(F)F)cc(-c3cccs3)n2n1`, the inhibition is -2.5% (inactive). Still for that read-out and setting: for `CCN(CC)CCn1c(/N=C/c2cc(Br)ccc2O)nc2ccccc21` the value was -10.6% (inactive); for `N#C/C(C(=S)Nc1ccccc1)=C1/NN=C(N2CCOCC2)N1c1ccccc1`, 25.1% (inactive). Still for that read-out and setting: in the case of `O=C(O)CC/C(=N\NC(=O)c1ccc(F)cc1)c1ccc(Br)cc1` it was -4.7% (inactive); in that of `C=CCN(CC=C)C(=O)COC(=O)c1n[nH]c2ccccc12`, -3% (inactive); in that of `COc1ccc(-c2cc3ccc(OCc4nn[nH]n4)cc3oc2=O)cc1`, 16.9% (inactive). `CCOc1ccc2nc(NCCNS(=O)(=O)c3ccccc3)c(C#N)cc2c1`: the inhibition is 34% (inactive). Turning to `CC(C)(C)c1ccc(/C=C2\Oc3c(ccc(O)c3CN3CCN(CCO)CC3)C2=O)cc1`, the inhibition was 90.1% (active). For the same compound, the inhibition (retest duplicate average) was determined as 70.6%. On to `O=c1oc2cc(O)ccc2cc1-c1ccc(F)cc1`, for which the inhibition was 61.6% (active). Under “retest duplicate average”, the inhibition worked out at 71.5%. Regarding `CN1OC(COC(=O)c2ccc(Cl)cc2)CC1c1ccccc1` (configuration not stated), the inhibition was 3.2% (inactive). Same read-out and setting: for `CCc1ccc(NC(=O)CSc2nc3ccccc3c(=O)n2CCN2CCOCC2)cc1` the value was -3.7% (inactive); for `CCc1cccc2c(=O)c(C(=O)NCCCOC)c[nH]c12`, 1% (inactive). For the compound `Cc1cc(NCc2ccco2)n2c(nc3ccccc32)c1C#N`, the inhibition is 86.1% (active). Moreover, the inhibition (retest duplicate average) stood at 66%.

`O=C(CSc1ncn[nH]1)Nc1nsc(-c2ccccc2)n1`: the inhibition is 3.7% (inactive). The same measure, in the same setting: in the case of `NS(=O)(=O)c1ccc(NC2=CC(c3ccc(F)cc3)N(c3ccc(S(N)(=O)=O)cc3)C2=O)cc1` (configuration not stated) it was -4.3% (inactive); in that of `CC(C)(C)C(=O)Nc1c(Br)c(C2CC2)nn1-c1ccccc1`, 2.4% (inactive); in that of `CC(C)(C)c1ccc(C(=O)NCC(=O)OCN2C(=O)c3ccccc3C2=O)cc1`, 4.7% (inactive).

In the case of `Nc1c(C(=O)c2cccs2)sc2nsc(SCCN3CCCCC3)c12`, the inhibition was -179% (inactive).

For `NC(=O)COc1ccc2c3c(c(=O)oc2c1)CCCCC3`, the inhibition was -10.6% (inactive).

As to `COc1cc(CNc2ncn[nH]2)ccc1OCc1ccccc1C`, the inhibition was -0.6% (inactive). `Cc1cc(C)c2nc(N3CCCC3)c(C#N)cc2c1`: the inhibition was 65% (active). For the setting “retest duplicate average”, the inhibition was found to be 86.1%.

Turning to `CC(=O)c1sc(NC(=O)CCCOc2ccccc2C)nc1C`, the inhibition was 0% (inactive). For `N#CC1=C(N)N(c2ccccc2)C2=C(C(=O)CCC2)C1c1ccccc1` (configuration not stated), the inhibition is 29.5% (inactive). `CCN1C(=O)/C(=C\N2CCN(c3ccccc3)CC2)SC1=S`: the inhibition was -1.5% (inactive). Same read-out and setting: for `CC(=O)c1cc(C#N)c(N2CCCCC2)nc1C` the value was -1.4% (inactive); for `CNC(=O)c1cccc2nc3ccccc3nc12`, 9% (inactive); for `O=C(Nc1ccc(Cl)cc1)Nc1nnc(/C=C/c2ccccc2)s1`, 6.5% (inactive). Still for that read-out and setting: in the case of `Cc1ccc(Cn2c(C)nc3c(c2=O)c2nc4ccccc4nc2n3Cc2ccco2)cc1` it was 46.8% (inactive); in that of `O=C(Cn1c(-c2ccccn2)nc2ccccc21)NCCN1CCOCC1`, -0.1% (inactive).

As for `CCCC(=O)Nc1nnc(-c2ccccc2)o1`, the inhibition was 0.5% (inactive). In the case of `Cc1cc(Cl)ccc1NNC(=O)c1snnc1C`, the inhibition was -2.5% (inactive). As for `Cc1ccc(-n2ncc3c(=O)n(-c4ccc(C)c(C)c4)c(-c4ccco4)nc32)cc1`, the inhibition is 1.4% (inactive). For the compound `CC(=O)N1CCN(S(=O)(=O)c2cccc(C(=O)NC3CCC(C)CC3)c2)CC1` (configuration not stated), the inhibition is 4.4% (inactive). Take `COc1ccc(S(=O)(=O)Nc2ccc3oc(C)c(C(C)=O)c3c2)cc1`: the inhibition was -0.7% (inactive). With `O=C(COc1cccc(F)c1)Oc1ccc(C(=O)c2ccccc2)cc1`, the inhibition was 0.2% (inactive).
